Compound activity (PubChem)
Peg3 promoter = reduces Peg3 promoter-driven luciferase expression in HeLa | actives 1.7% (n = 360,000) | HeLa PEG-Prom luciferase reporter, luminescence, overnight | AID 588405 | inhibition, % at 20 µM;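 active = inhibition of at least 50% at 20 µM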
KKLEB tox = CF airway cell cytotoxicity counter-screen; actives 0.36% (n = 360,000); AID 602141; activity change (cytotoxicity), % at 5 µM; KKLEB CF airway cells viability, ATPlite luminescence, overnight; hits give low values; cells stimulated with P. aeruginosa culture filtrate;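 active = corrected activity change at or below -50% at 5 µM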
TROY signal inh = TROY signaling inhibition; Q293 LMP1-TROYcd NF-kB luciferase reporter, 4 h; inhibition, % at 10 µM; actives 0.98% (n = 360,000); AID 1347056;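 active = compounds whose plate-normalised and pattern-corrected inhibition of the luciferase reporter signal at the single screening dose is 50% or more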
TWEAK-Fn14 inh = inhibitors of TWEAK-Fn14 interaction signaling; actives 2% (n = 360,000); TWEAK-stimulated Fn14 reporter cells, luciferase luminescence, 8 h; inhibition, % at 10 µM; in the data active = inhibition above about 50%
CF NFkB inh = blocks PAF-induced NF-kB reporter in cystic fibrosis cells | KKLEB NF-kB-GFP reporter, GFP fluorescence overnight | inhibition, % at 5 µM | actives 0.86% (n = 360,000) | AID 588850;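 active = at least 50% inhibition at 5 µM, scaled per plate between neutral and stimulator controls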;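 also: PAF is a Pseudomonas aeruginosa culture filtrate used as stimulus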
HIF-2a inh = blocks HIF-2a reporter activity; actives 0.72% (n = 360,000); 786-0 RCC cells HIF-2a reporter, luciferase luminescence, overnight; AID 624352; inhibition, % at 18.8 µM;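 active = inhibition of the luminescence signal of 40% or more relative to plate controls, in a single-dose primary screen at 18.75 µM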
Mdm2-MdmX confirm = Mdm2/MdmX (human) interaction inhibition, confirmed. actives 99% (n = 740). shares compounds with HIF-2a inh. inhibition, % at 8 µM. SaOS-2 split-luciferase Mdm2/MdmX complementation, luminescence;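 active = mean inhibition of the luminescence signal across two replicates at or above 26 percent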
Target sequence (O15151 whole entry, looked up): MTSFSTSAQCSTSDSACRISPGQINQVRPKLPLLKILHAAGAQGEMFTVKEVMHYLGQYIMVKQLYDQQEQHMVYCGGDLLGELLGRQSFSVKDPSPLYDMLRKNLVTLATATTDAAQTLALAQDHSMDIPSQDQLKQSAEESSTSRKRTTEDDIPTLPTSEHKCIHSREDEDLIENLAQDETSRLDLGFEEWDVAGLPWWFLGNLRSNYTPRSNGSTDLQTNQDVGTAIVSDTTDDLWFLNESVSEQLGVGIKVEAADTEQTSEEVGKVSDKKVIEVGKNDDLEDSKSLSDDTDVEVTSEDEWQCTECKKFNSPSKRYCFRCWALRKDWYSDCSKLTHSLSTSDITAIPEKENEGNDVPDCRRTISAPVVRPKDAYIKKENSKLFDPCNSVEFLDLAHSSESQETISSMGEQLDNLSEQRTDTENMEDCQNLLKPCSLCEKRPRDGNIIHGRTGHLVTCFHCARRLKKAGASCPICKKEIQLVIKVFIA
Target sequence (Q00987 whole entry, looked up): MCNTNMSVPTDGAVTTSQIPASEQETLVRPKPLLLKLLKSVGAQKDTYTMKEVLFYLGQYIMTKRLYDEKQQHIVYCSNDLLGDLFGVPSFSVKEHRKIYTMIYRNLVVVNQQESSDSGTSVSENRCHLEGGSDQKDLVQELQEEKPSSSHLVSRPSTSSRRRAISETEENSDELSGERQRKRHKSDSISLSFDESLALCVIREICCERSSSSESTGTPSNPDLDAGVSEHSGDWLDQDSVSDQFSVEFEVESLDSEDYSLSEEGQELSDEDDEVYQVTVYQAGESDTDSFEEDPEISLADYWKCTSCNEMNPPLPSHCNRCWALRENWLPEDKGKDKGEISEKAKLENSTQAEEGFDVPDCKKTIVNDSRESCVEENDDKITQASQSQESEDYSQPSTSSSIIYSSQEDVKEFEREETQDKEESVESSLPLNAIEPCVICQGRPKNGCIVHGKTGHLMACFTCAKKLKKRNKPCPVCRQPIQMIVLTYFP
HIF-2a conf = HIF-2a inhibition, single concentration confirmation; shares compounds with HIF-2a inh; 786-0 RCC cells, HIF-2a luciferase reporter luminescence, overnight; inhibition, % at 18.8 µM; actives 56% (n = 1,800); AID 651580;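 active = mean inhibition across four replicates of at least 40 percent at the single tested concentration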
HIF-1a counter = HIF-1a inhibition counter-screen for HIF-2a hits; shares compounds with HIF-2a inh; MiaPaCa-2 HIF-1a luciferase reporter, desferoxamine, overnight; actives 72% (n = 1,800); AID 651589; inhibition, % at 18.8 µM;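 active = mean inhibition of the reporter signal across four replicates at the single tested dose of 50% or more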
Hits are given with their value; i = inactive; nt = not tested or not shown. Sampled rows, rich in hits. Any-hit rate of the full collection: about 4%.

SMILES	Peg3 promoter	KKLEB tox	TROY signal inh	TWEAK-Fn14 inh	CF NFkB inh	HIF-2a inh	HIF-2a conf	HIF-1a counter	others
COC(=O)Cc1ccc(NC(=S)N2CCN(c3ccccn3)CC2)cc1	i	i	i	i	i	i	nt	nt
Cc1c(CCC(=O)N2CCC[C@H]2C(=O)O)c(=O)oc2c(C)c3oc4c(c3cc12)CCCC4	i	i	i	i	i	56.7	71.4	i
Cc1nn(-c2ccccc2)c(Cl)c1CN(C(=O)CCl)c1ccc(Cl)cc1	103	-97	i	i	91	96	99	106
COc1ccc(CCC2(C)NC(=O)N(C(C)C(=O)N3c4ccccc4CC3C)C2=O)cc1 (configuration not stated)	i	i	i	i	i	i	nt	nt
Cc1c(/C(O)=C2/C(=O)C(=O)N(CCN3CCOCC3)C2c2ccccn2)cnn1-c1ccccc1 (configuration not stated)	i	i	85	92	i	73	40	59
O=C(NC(NC(=S)Nc1ccccc1)C(Cl)(Cl)Cl)c1cccc(Cl)c1 (configuration not stated)	i	i	i	75	i	47	i	102
C=CCNC(=O)c1ccc(CSc2nc3ccccc3s2)cc1	i	i	i	i	i	i	nt	nt
Cc1ccccc1NC(=O)/C=C/c1ccc([N+](=O)[O-])s1	107	-59	i	95	66	86	68	104
COC(=O)c1cccc(CC2(C)C(=O)Nc3cc(-c4ccccc4Cl)ccc32)c1 (configuration not stated)	i	i	i	i	i	i	nt	nt
Cc1sc(N)nc1-c1ccc2c(c1)OCCO2	i	i	i	i	i	i	nt	nt
O=C(CN1C(=O)c2ccccc2S1(=O)=O)c1ccc(OC(F)F)cc1	56.1	i	82.3	97.6	i	52.0	75.0	64.1
CCc1ccc(/C=C2\SC(=S)N(CCC(=O)N3CCN(C)CC3)C2=O)cc1	i	i	i	i	i	i	nt	nt
Cc1cccc(C(=O)N2CCC(c3nc(-c4ccc(S(=O)(=O)N5CCOCC5)cc4)no3)CC2)c1	i	i	i	i	i	i	nt	nt
Cc1ccc(/C=C2/SC(=S)N(CCCC(=O)Nc3ccc(O)cc3)C2=O)cc1	i	i	i	i	i	i	nt	nt	Mdm2-MdmX confirm=101
CN(C)CCNC(=O)c1cccc2[nH]c(-c3ccncc3)nc12	i	i	i	i	i	i	nt	nt
COCC(=O)N1CCC(Oc2ccc(C(=O)NC3Cc4ccccc4C3)cc2)CC1	i	i	i	i	i	44	43	i
Cn1c(=S)n(C)c2ccccc21	i	i	i	i	i	55	i	i
CC(C)c1ccc(/C=C/C(=O)NC(=S)NN2CCOCC2)cc1	i	i	i	i	i	41	i	i
CCCCCC(=O)N1C[C@H](n2cc(COC(=O)c3ccccc3)nn2)[C@@H](O)C[C@@H]1c1ccc(Cl)cc1	i	i	i	i	i	i	nt	nt
Cc1cc(NC(=O)CSc2cn(CCNC(=O)c3ccc(F)cc3)c3ccccc23)no1	i	i	i	i	i	i	nt	nt
CC1=CC(C)(C)Nc2ccc(OC(=O)CN3C(=O)CCC3=O)cc21	i	i	i	i	i	74	88	90
COc1ccc(-c2nc(NC(C)=O)sc2-c2ccc(OC)cc2)cc1	i	i	i	i	i	i	nt	nt
O=C(Nc1ccc(NC(=O)c2cccs2)cc1)c1ccc2c(c1)OCCO2	i	i	i	i	i	47.3	45.2	i
O=C(CSc1nnc(SCc2ccccc2)s1)N/N=C/c1c(Cl)cccc1Cl	i	i	i	i	i	i	nt	nt
O=c1oc(-c2ccccc2)cc(Cl)c1Cl	109	-103	i	i	74	42	i	107
SMILES	Peg3 promoter	KKLEB tox	TROY signal inh	TWEAK-Fn14 inh	CF NFkB inh	HIF-2a inh	HIF-2a conf	HIF-1a counter	others
CCN(CC)CCNC(=O)c1cc(-c2cccnc2)nc2ccc(S(=O)(=O)N3CCC(C)CC3)cc12	72.1	i	i	i	i	64.2	i	99.5	Mdm2-MdmX confirm=101.7
O=C1CCCC2=C1C(c1ccncc1)c1c(nc(SCc3ccccc3Cl)[nH]c1=O)N2 (configuration not stated)	i	i	i	i	i	i	nt	nt
CC1CC(C)(C)Nc2ccc(OC(=O)c3ccco3)cc21 (configuration not stated)	i	i	i	89	i	45	62	71
COc1ccc(C(=O)/C=C/C(=O)N(CC(=O)NC2CCCCC2)Cc2ccccc2OC)c(O)c1	104	-63	91	91	87	81	89	105
Cc1cc(C)n(-c2nc(N(c3ccccc3)c3ccccc3)nc(-n3nc(C)cc3C)n2)n1	108	-53	i	106	64	i	nt	nt	Mdm2-MdmX confirm=103
COc1cc(/C=C/C(=O)c2ccc(C)cc2)ccc1OCC#N	103	i	i	87	i	86	i	102
COc1cc2c(cc1NC(=O)Cc1ccc(C)cc1)oc1ccccc12	i	i	i	i	i	i	nt	nt
CCC(Cc1ccccc1)NC(=O)C1CCN(S(=O)(=O)c2ccc3c(c2)CC(C)N3C(C)=O)CC1 (configuration not stated)	i	i	i	i	i	i	nt	nt
CC1=CC(C)(C)N(S(=O)(=O)c2ccc(F)cc2)c2ccccc21	i	i	i	i	i	i	nt	nt
C/C(CCc1ccccc1)=N\NC(=O)c1ccccc1	i	i	i	i	i	i	nt	nt
COc1ccc(NC(=O)c2nc[nH]c2C(=O)NCc2ccccc2)cc1	i	i	i	i	i	i	nt	nt
O=C(CN1CCCc2ccccc21)N/N=C/c1c(O)ccc2ccccc12	i	i	i	i	i	i	nt	nt	Mdm2-MdmX confirm=97
CC(C)(C)c1ccc(C(=O)NCC(=O)NCC(C)(C)N2CCOCC2)cc1	i	i	i	i	i	i	nt	nt
O=C(C(=Cc1ccccc1)CN1CCCCC1)c1ccccc1	103	-84	i	102	80	80	98	105
